High-throughput results deposited in PubChem BioAssay by National Center for Advancing Translational Sciences (NCATS).
Cycloheximide cs = counter-screen for Shiga toxin inhibitors: cycloheximide protein synthesis inhibition; actives 12% (n = 300,000); cell reporter, cycloheximide protein synthesis inhibition counterscreen; AID 2314; max response, %; in the data active means max response mostly above about 13%, no sharp cut-off; inactive means mostly below about 14%; further: read at 38.3 µM for the half of the compounds with a filed dose; 0% is about no effect
Shiga inhibitor = blocks Shiga toxin action in Vero cells; Vero cells, Shiga toxin protein synthesis inhibition reporter; inhibition, % at 38.7 µM; actives 9.2% (n = 290,000); in the data active means inhibition mostly above about 28%, no sharp cut-off; inactive means mostly below about 43%; further: 0% is about no effect
Sm TGR block = blocks Schistosoma mansoni thioredoxin glutathione reductase | Potency, µM (top dose mostly 114 µM), for inactives: top-dose activity change, negative = inhibition, hits mostly inhibitors | purified TGR, DTNB reduction, TNB absorbance 405 nm | Q962Y6 | actives 3% (n = 360,000); active means well fitted inhibition curve with a large enough effect; inconclusive means small, poorly fitted or top-dose-only effect; inactive means no such curve, though single readings can be large or run the other way; further: potency means the concentration at half of the fitted maximal effect; on the % scale 0 is the no-effect control and ±100 the full control effect; nearly all actives have a fitted effect of over 60% in size
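Kinetic colorimetric format: TGR-catalysed, NADPH-driven DTNB reduction monitored via TNB absorbance. Enzyme dispensed at 20 nM; compound exposure 15 min at room temperature before reaction start.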
FMDV inh = blocks foot and mouth disease virus; FMDV antiviral cell-based qHTS; Potency, µM (doses to about 57.9 µM), without a hit: at the top dose activity change, negative = inhibition, usual class: inhibitors; actives 1.2% (n = 410,000); calls by dose curve; tested in HEK293T cells; further: read-out not given here; potency means the concentration at half of the fitted maximal effect; on the % scale 0 is the no-effect control and ±100 the full control effect; nearly all actives have a fitted effect of over 45% in size
Numbers without * were called inactive; ? = inconclusive; / = not tested or not shown. This is a sample that favours compounds with a hit; in the whole collection about 12% have one here.

SMILES	Cycloheximide cs	Shiga inhibitor	Sm TGR block	FMDV inh
Cc1cc(C)cc(NC(c2cccc(Cl)c2)c2nnc(-c3ccccc3)o2)c1 (stereo not given)	/	/	1%	13%
O=C(O)CC/C(=N\NC(=O)c1ccccc1)c1cccs1	49*	109*	-11%	11%
CCc1nnc(NC(=O)CSc2ccc(-c3ccc(C)cc3)nn2)s1	28	46	6%	35%
COc1ccccc1CNCC(=O)Nc1cc(S(=O)(=O)N2CCOCC2)ccc1Cl	/	/	-5%	25µM*
c1ccc(-c2noc(-c3ccc4ccccc4c3)n2)nc1	-4	-15	-3%	4µM*
Cc1cc(C)nc(NC(=O)c2ccc(Br)cc2)n1	1	-3	11%	-1%
Clc1ccc(-c2nc3ccccc3[nH]2)cn1	23*	31	9%	-8%
N/C(=N\OC(=O)COc1ccc2ccccc2c1)c1ccccn1	67*	128*	-1%	/
COc1cc2nc(NC(=O)c3ccco3)sc(=O)c2cc1OC	1	14	-2%	-8%
O=C(COC(=O)CC1CCCC1)Nc1cc2c(cc1Cl)C(=O)c1ccccc1C2=O	32*	41	0%	35%
CSc1cccc(NC(N)=O)c1	0	9	13%	0%
CCOc1ccc(S(=O)(=O)NCC(c2ccco2)S(=O)(=O)c2cccs2)cc1 (stereo not given)	/	/	0.1µM*	54%
O=C(O)Cn1cc(/C=C2\C(=O)NC(=O)N(c3ccc(F)cc3)C2=O)c2ccccc21	-2	-6	?	/
COC(=O)c1scc(-c2ccc(C)cc2)c1S(=O)(=O)Nc1cccc(C(F)(F)F)c1	/	/	-5%	-6%
Fc1ccc(Cn2c(SCc3ccc(F)c(F)c3)nnc2C(F)(F)F)cc1	14*	45*	1%	?
COc1ccc(CNC(=O)c2cc(-c3ccc(OC)c(OC)c3)on2)cc1	-3	-5	5%	-19%
C/C=C\C=C/C(=O)Nc1cccc(C2=NOC3(C2)C[C@@H](C(N)=O)N(C(=O)c2ccccc2)C3)c1 (stereo not given in full)	-3	-5	3.2µM*	/
CC(C)c1ccc(/C=C/C(=O)NC2=NCCS2)cc1	44*	44*	13%	/
Cc1c(C(=O)COC(C)(C)C)[nH]c2ccccc12	20*	25	?	0%
Cc1nc(C#N)c(N/N=C/c2cccc(Cl)c2)o1	36*	54*	-3%	9%
O=C(O)c1ccccc1C(=O)N1CCN(c2ccccc2)CC1	7	9	35µM*	0%
COc1ccccc1OCCCN1C(=O)C(=O)c2cccc(C)c21	13	43	3.2µM*	7%
CCOC(=O)CCn1nc(C)c2c(C)n(-c3ccccc3)nc2c1=O	/	/	5%	-12%
COc1ccc(CNC(=O)c2cccn2-c2nnc(N3CCCC3)s2)c(OC)c1	/	/	2%	2%
O=C(O)c1ccc(N=Cc2c(O)ccc3oc4c(c23)CCCC4)cc1	17*	31	-5%	-27%
SMILES	Cycloheximide cs	Shiga inhibitor	Sm TGR block	FMDV inh
C/C=C(\C)c1nnc(NC(=O)c2ccco2)s1	15*	56*	-3%	17%
O=C(/C=C/c1ccccn1)c1cc(Cl)cc(Cl)c1O	1	-5	40µM*	-22%
Nc1c(C(=O)C2CC2)sc2nc3c(cc12)CCC3	43*	66*	15%	49%
COc1ccc(CNC(=O)c2ccc(NC(=O)C3CCCO3)cc2)cc1 (stereo not given)	9	26*	0%	37%
O=C1/C(=C/c2cccnc2)CCc2c1[nH]c1ccccc21	48*	68*	4%	37%
COc1ccc(-c2cc3ccc(O)c(CN4CCC(C)CC4)c3oc2=O)cc1OC	/	/	6%	13%
COc1ccccc1Nc1sc(C(=O)c2ccc3c(c2)OCO3)c(N)c1S(=O)(=O)c1ccccc1	/	/	2%	-12%
O=C(Nc1ccc2c(c1)C(=O)N(c1ccccc1)C2=O)C1CCCO1 (stereo not given)	32*	33*	-21%	0%
C/C(=C\COc1c2ccoc2cc2oc(=O)ccc12)CCC(O)C(C)(C)O (stereo not given)	-8	3	/	/
O=C(COc1cccc2ccccc12)Nc1nc2ccccc2[nH]1	2	-2	-15%	0%
Cc1oc2cc3oc(=O)c(CC(=O)NCc4ccccc4)c(C)c3cc2c1C	/	/	0%	28%
CC(Sc1cn(CCNC(=O)c2ccccc2F)c2ccccc12)c1ccccc1 (stereo not given)	/	/	0%	?
O=C(CCCNS(=O)(=O)c1ccccc1)NCc1ccco1	-1	-5	-5%	-5%
Cc1ccc(CCNC(=O)c2cc(-c3ccncc3)nc3ccccc23)cc1	-4	9	8%	-16%
O=C(NC1CCCCCCC1)c1ccccc1O	31*	75*	-24%	-12%
CC(O)CNC(=O)C1CCN(Cc2ccc(OCc3ccccc3)cc2)CC1 (stereo not given)	37*	130*	7%	7%
COc1ccc(NC(=O)/C=C\C(=O)N(c2ccc(C(C)C)cc2)C(C(=O)NCc2ccco2)c2ccc(F)cc2)cc1 (stereo not given)	/	/	-26%	0%
CC(=O)Nc1ccc(N/C=C/C(=O)c2ccc(Br)cc2)cc1	-2	4	-2%	35%
COc1cccc(NC(=O)C(=O)NCCc2csc(-c3ccc(C)cc3)n2)c1	/	/	11%	22%
O=C(Nc1cccc(-c2cn3cccnc3n2)c1)c1ccco1	24*	29	-32%	-4%
S=C(NCc1ccccn1)Nc1ccc(Br)cc1Cl	18*	44*	3%	14%
Cc1cccc(NC(=O)c2ccc3c(c2)OCCO3)n1	45*	50*	-32%	-22%
CS(=O)(=O)Nc1ccc(-c2nc3ccccc3s2)cc1	/	/	6%	0%
CN(C)c1ccc(CNC(=O)c2ccc(NC(=O)N3CCCCc4ccccc43)cc2)cc1	/	/	-3%	-21%
CC1(C)S[C@@H]2[C@H](N3C(=O)C(c4ccccc4)NC3(C)C)C(=O)N2[C@H]1C(=O)O (stereo not given in full)	/	/	/	27%
SMILES	Cycloheximide cs	Shiga inhibitor	Sm TGR block	FMDV inh
COc1cccc(CCNc2ncnc3c2nnn3C)c1	/	/	8%	-9%
Cc1ccc(Cc2nc3ccccc3nc2SCC(=O)NCCc2ccccc2)cc1	/	/	6%	-3%
CCOc1ccc(OCC)c(NC(=O)c2cnc(SC)nc2-c2ccccc2)c1	/	/	0%	?
O=C1NC(=S)NC(=O)C1=Cc1ccc2c(c1)CCN2CCCCl	-4	-4	14µM*	?
O=C(CS(=O)(=O)c1ccccc1)Nc1ccc(Br)cn1	19*	26*	-4%	34%
CC(=O)c1cccc(NC(=O)c2ccc(-n3c(C)nnc3C)cc2)c1	/	/	-2%	0%
O=C(CCC(=O)Nc1ccccc1)NNC(=O)c1cccs1	10	-12	9%	10%
Cc1cc(F)ccc1S(=O)(=O)NCC(c1ccco1)S(=O)(=O)c1cccs1 (stereo not given)	/	/	0.1µM*	59%
O=C(c1cnn(-c2nccc(-c3ccco3)n2)c1C1CC1)N1CCCCC1c1cccnc1 (stereo not given)	/	/	/	-12%
CCCCC(=O)Nc1ccc(C(N)=O)cc1	-1	4	-25%	20%
CCN1/C(=C\C=C2\C(=O)N(C)C(=S)N2C)Sc2ccccc21	28*	63*	3%	7%
Cc1ccc(C2C=C(c3ccc(Cl)cc3)Nc3nc(NC(=O)c4ccco4)nn32)cc1 (stereo not given)	/	/	13µM*	?
Cc1ccccc1-c1nc(CN2CCC(C(=O)NC(C)C)CC2)c(C)o1	/	/	1%	-13%
COc1ccc2c(CNC3CCCCCC3)c(C(=O)O)n(Cc3ccc(C)cc3)c2c1	/	/	-10%	-16%
